Assay results taken from PubChem BioAssay (NCI).
The panel holds about 83,000 compounds, 20% with a hit somewhere; the sample as a whole holds those more often.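 Compound tested at a single concentration for 48 hours in 96-well plates; a percent growth value below 10 was scored as active.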 Calls of active or inactive are those of the source.

Legend:
Experiment in all cases: NCI-60 one-dose screen, 48 h (100 = growth as untreated, 0 = no growth, -100 = all killed)
Settings in all cases: 10 µM unless noted
[1] = tested on: SR leukemia
[2] = tested on: RPMI-8226 leukemia
[3] = tested on: OVCAR-8 ovarian
[4] = tested on: OVCAR-5 ovarian
[5] = tested on: OVCAR-4 ovarian
[6] = tested on: SK-OV-3 ovarian
[7] = tested on: IGROV1 ovarian
[8] = tested on: OVCAR-3 ovarian
[9] = tested on: HS 578T breast
[10] = tested on: NCI/ADR-RES ovarian

Measured: growth

CCCCCCCCCCCCCCCCCCOc1ccccc1CC(=O)NCC[N+](C)(C)C
active: [7] -49.7%
inactive: [1] 21.3% | [2] 17.9% | [3] 41.7% | [4] 14.6% | [5] 46.7% | [6] 84.9% | [8] 35% | [9] 61.8% | [10] 99.3%

CCOC(=O)c1nnn(-c2no[n+]([O-])c2-c2ccc(OC)cc2)c1COc1cccc2cccnc12
active: [1] 6.52% | [2] 4.48% | [3] 0.67% | [10] 9.15%
inactive: [4] 48.6% | [5] 27% | [6] 12.4% | [7] 23.5% | [8] 16.8% | [9] 24.8%

COc1ccc(C/C(C)=C(\c2ccc(Cl)cc2)c2ccc(OCCN3CCCC3)cc2)cc1
active: [1] -14.2%
inactive: [2] 13.9% | [3] 91.1% | [4] 68.9% | [5] 97.7% | [6] 101% | [7] 69% | [8] 93.1% | [9] 70.4% | [10] 87.8%

O=C1/C(=C/c2ccc(Cl)cc2)CN(C(=O)C(Cl)Cl)C/C1=C\c1ccc(Cl)cc1
active: [1] -8.06% | [2] -28.6% | [3] -3.39% | [4] -61.8% | [5] 1.03% | [6] -7.85% | [7] -76.3% | [8] -97.9% | [9] -8.2% | [10] -2.96%

CC12OC(CC(O)C1O)n1c3ccccc3c3c4c(c5c6ccccc6n2c5c31)C(=O)N(CCN1CCCC1)C4=O (stereo not given)
active: [1] 2.44% | [2] 1.17%
inactive: [3] 26.3% | [4] 41.4% | [5] 27.9% | [6] 10.4% | [7] 13.9% | [8] 25.7% | [9] 41.1% | [10] 46.4%

Cc1ccc(-c2csc(NC(=O)CSc3nc(N)cc(N)n3)n2)cc1
inactive: [1] 42.9% | [2] 44% | [3] 71% | [4] 91.2% | [5] 64% | [6] 88% | [7] 74.1% | [8] 73.2% | [9] 87.6% | [10] 51.8%

COc1ccc(/C=C(/C(=O)N2CCNCC2)c2cc(OC)c(OC)c(OC)c2)cc1O
active: [1] 3.13% | [2] 9.6%
inactive: [3] 52.1% | [4] 86.3% | [5] 78.7% | [6] 10.1% | [7] 60.2% | [8] 10.5% | [9] 26.7% | [10] 105%

COc1ccc(N/N=C/c2cn(-c3ccc(C(=O)O)cc3)nc2-c2cc3ccccc3oc2=O)cc1
inactive: [1] 44.8% | [2] 51.6% | [3] 65.4% | [4] 70.2% | [5] 79% | [6] 99.1% | [7] 71.5% | [8] 74.1% | [9] 106% | [10] 67.6%

O=C(/C=C/C12c3ccccc3C(c3ccccc31)C1C(=O)NC(=O)C12)c1ccc(I)cc1 (stereo not given)
active: [2] 3.09% | [8] 9.43%
inactive: [1] 25.2% | [3] 35.6% | [4] 73.4% | [5] 84.8% | [6] 83% | [7] 55.6% | [9] 49.1% | [10] 50.9%

CCOC(=O)/C=C1\S/C(=N\Nc2cc(=O)[nH]c3ccc(Br)cc23)N(c2ccccc2)C1=O
inactive: [3] 72.2% | [4] 102% | [5] 58% | [6] 110% | [7] 58.7% | [9] 74.7% | [10] 97.1%
active: [1] 3.76% | [2] -12.5% | [8] -17%

O=C(O)c1cn(C2CC2)c2cc(N3CCN(C(=O)N/N=C/c4cccc5ccccc45)CC3)c(F)cc2c1=O
inactive: [1] 88.5% | [2] 110% | [3] 95.3% | [4] 110% | [5] 98.3% | [6] 87% | [7] 94.5% | [8] 104% | [9] 96.2% | [10] 105%

Cc1nc2sc(C(=O)Nc3cccc(Cl)c3C)c(N)c2cc1C(=O)/C=C/c1ccccc1
active: [2] -37.2% | [3] -12.5% | [4] 8.98% | [7] -11.8% | [8] -76.6% | [9] 6.35% | [10] -4.7%
inactive: [1] 14.2% | [5] 35.5% | [6] 28.8%

COc1nc(/C=C\Nc2ccc3c(c2)OCCOCCOCCOCCO3)nc(OC)n1
inactive: [1] 119% | [2] 94.3% | [3] 108% | [4] 98.3% | [5] 95.5% | [6] 106% | [7] 97.2% | [8] 99.2% | [9] 89.9% | [10] 93.7%

COc1ccc(-c2cc(C(=O)N3N=C(c4ccc(N)cc4)CC3c3ccc(Cl)cc3)c3cc(OC)ccc3n2)cc1 (stereo not given)
inactive: [1] 20.9% | [2] 20.9% | [3] 56.4% | [4] 76.1% | [5] 53.9% | [6] 89.7% | [7] 39.6% | [8] 42.7% | [9] 87.3% | [10] 14.8%

CCOC(=O)NCCCC(=O)NCCc1ccccc1
inactive: [1] 106% | [2] 110% | [3] 104% | [4] 118% | [5] 107% | [6] 108% | [7] 106% | [8] 108% | [9] 106% | [10] 104%

CSc1nc(-c2ccco2)c(C#N)c(=O)n1C
inactive: [1] 74.9% | [2] 91.8% | [3] 108% | [4] 109% | [5] 103% | [6] 97% | [7] 105% | [8] 104% | [9] 97% | [10] 51.2%

CN(C)C1CN(C(=O)c2cc(-c3ccc4ncnc(N5CCc6cc(F)c(Cl)cc65)c4c3)cnc2N)C1
active: [2] -10.8% | [5] 5.94% | [7] -33.6% | [8] -16.5% | [9] -24.1%
inactive: [1] 13.3% | [3] 16% | [4] 28.1% | [6] 23.1% | [10] 21.1%

CCC(C)(C)c1ccc(Nc2ccc(Nc3ccc(C(C)(C)CC)cc3)cc2)cc1
inactive: [1] 87.7% | [2] 76.8% | [3] 87.7% | [4] 93.8% | [5] 89.2% | [6] 89.7% | [7] 95.3% | [8] 89.9% | [9] 88.9% | [10] 91.7%

CCOc1ncc([N+](=O)[O-])c(OCC)n1
inactive: [1] 93.7% | [2] 84.8% | [3] 105% | [4] 101% | [5] 113% | [6] 97% | [7] 107% | [8] 124% | [9] 121% | [10] 99.5%

O=C1CCCCN1c1ccc(C2=NCCCN2)cc1
inactive: [1] 99.8% | [2] 57.4% | [3] 104% | [4] 95.9% | [5] 91.3% | [6] 119% | [7] 95.9% | [8] 83.9% | [9] 73.2% | [10] 103%

CCN(CC)CCN1C(=O)c2c(c3c4ccccc4[nH]c3c3ccc4ccccc4c23)C1=O
active: [1] -22.5% | [2] -33.1% | [3] -29.1% | [4] -85.8% | [5] -79.5% | [10] -40.9%
inactive: [6] 83.1% | [7] 76.1% | [8] 109% | [9] 87.4%

CCOC(=O)/C(=C(/C)NCC(C)C)c1cc(O)c(O)c2c(C)cc(=O)[nH]c12
inactive: [1] 18.4% | [2] 19.2% | [3] 23.8% | [4] 86.6% | [5] 25.8% | [6] 84.4% | [7] 61% | [9] 79.5% | [10] 17.2%
active: [8] 6.74%

c1ccc(Cn2cc3c(c2-c2ccccc2)CCc2cnoc2-3)cc1
inactive: [1] 37.3% | [2] 46.7% | [3] 84.5% | [4] 96% | [5] 86.2% | [6] 88% | [7] 76.6% | [8] 56.7% | [9] 71.5% | [10] 40.6%

COc1ccc2c(c1)c(-c1nc(-c3ccc4ccccc4c3)cs1)cn2C
inactive: [1] 49.9% | [2] 102% | [3] 95.3% | [4] 91.6% | [5] 94.3% | [6] 93% | [7] 85.9% | [8] 96.2% | [9] 97% | [10] 98%

CN(C)c1ccc(/C=C2\C=C(c3nc4ccccc4s3)OC2=O)cc1
inactive: [1] 96.7% | [2] 72% | [3] 100% | [4] 96.9% | [5] 81.7% | [6] 86.8% | [7] 89.7% | [8] 102% | [9] 92.2% | [10] 98.8%

O=c1cc(CP(=O)(O)O)c2cc(O)c(-c3ccccc3)cc2o1
inactive: [1] 95.2% | [2] 99.2% | [3] 101% | [4] 101% | [5] 98.5% | [6] 102% | [7] 104% | [8] 108% | [9] 101% | [10] 102%
